# Measurements from PMC7862700, “An all-to-all approach to the identification of sequence-specific readers for epigenetic DNA modifications on cytosine”.
# Assays:
# Assay in all cases: DAPPL (digital affinity profiling via proximity ligation, sequencing); 10 mM Tris-HCl pH 7.5, 50 mM NaCl, 1 mM DTT, 4% glycerol, room temperature, 30 min; GST-TFs on glutathione beads, 16-mer random dsDNA library, 0.1% formaldehyde crosslink after washing; high values mean tight binding
# [1] = molecular target: T1, FLI1 (Homo sapiens, UniProt Q01543 1-452); conditions: protein: recombinant; tags: N-terminal GST; dsDNA, one strand shown
# T1 sequence: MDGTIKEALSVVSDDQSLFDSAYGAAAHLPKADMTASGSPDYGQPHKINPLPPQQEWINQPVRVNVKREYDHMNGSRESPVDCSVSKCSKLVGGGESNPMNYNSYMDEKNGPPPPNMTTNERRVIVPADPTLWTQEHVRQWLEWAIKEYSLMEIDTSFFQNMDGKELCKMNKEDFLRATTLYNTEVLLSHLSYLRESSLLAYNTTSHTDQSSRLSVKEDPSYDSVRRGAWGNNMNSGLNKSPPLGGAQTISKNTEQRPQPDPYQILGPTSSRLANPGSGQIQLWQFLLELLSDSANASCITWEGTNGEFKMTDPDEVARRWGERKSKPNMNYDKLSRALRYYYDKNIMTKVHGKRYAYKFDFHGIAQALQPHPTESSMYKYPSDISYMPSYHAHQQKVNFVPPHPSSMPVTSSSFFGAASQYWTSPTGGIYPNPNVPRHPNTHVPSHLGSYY
# How it was run: (§1)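 Binding signal is defined as a hexamer's read frequency for one factor over its frequency for the tag-only sample. To obtain reads, GST-fused human transcription factors were expressed in yeast, captured on glutathione beads, barcoded with DNA and pooled with that sample. Pools met 200 nmole of a 16-mer random double-stranded DNA library in Tris/NaCl/DTT/glycerol buffer for 30 min at room temperature before washing, 0.1% formaldehyde crosslinking, proximity ligation (BsaI/T4 ligase, 1 h, 37 °C), PCR and Illumina NextSeq500 sequencing.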
# [2] = molecular target: T2, ELK1 (Homo sapiens, UniProt P19419 1-428); conditions: protein: recombinant; tags: N-terminal GST; dsDNA, one strand shown
# T2 sequence: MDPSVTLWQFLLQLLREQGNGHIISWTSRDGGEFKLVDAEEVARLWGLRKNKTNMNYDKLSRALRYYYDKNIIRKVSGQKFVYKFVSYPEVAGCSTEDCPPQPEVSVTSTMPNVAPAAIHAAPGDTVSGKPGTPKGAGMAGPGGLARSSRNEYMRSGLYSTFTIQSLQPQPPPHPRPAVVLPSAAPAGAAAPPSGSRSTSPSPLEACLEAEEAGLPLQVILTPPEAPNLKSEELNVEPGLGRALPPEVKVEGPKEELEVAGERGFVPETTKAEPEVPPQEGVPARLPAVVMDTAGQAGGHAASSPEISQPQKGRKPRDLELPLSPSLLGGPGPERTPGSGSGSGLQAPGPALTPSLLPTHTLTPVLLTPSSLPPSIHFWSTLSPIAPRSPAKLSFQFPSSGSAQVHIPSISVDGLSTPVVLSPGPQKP
# How it was run: as §1
# [3] = molecular target: T3, GABPA (Homo sapiens, UniProt Q06546 1-454); conditions: protein: recombinant; tags: N-terminal GST; dsDNA, one strand shown
# T3 sequence: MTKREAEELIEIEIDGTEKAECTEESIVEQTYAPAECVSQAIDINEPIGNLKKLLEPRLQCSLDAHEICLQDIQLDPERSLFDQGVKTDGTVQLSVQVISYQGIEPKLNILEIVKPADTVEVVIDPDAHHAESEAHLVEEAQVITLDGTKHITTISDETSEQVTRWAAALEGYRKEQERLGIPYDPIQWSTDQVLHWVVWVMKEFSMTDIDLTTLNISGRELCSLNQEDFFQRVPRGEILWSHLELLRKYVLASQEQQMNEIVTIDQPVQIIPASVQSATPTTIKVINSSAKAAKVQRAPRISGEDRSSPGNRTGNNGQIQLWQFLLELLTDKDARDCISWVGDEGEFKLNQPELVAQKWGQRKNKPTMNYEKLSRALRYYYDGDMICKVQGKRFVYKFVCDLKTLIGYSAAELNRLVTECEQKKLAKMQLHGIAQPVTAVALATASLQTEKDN
# How it was run: as §1
# [4] = molecular target: T4, ERG (Homo sapiens, UniProt P11308 1-479); conditions: protein: recombinant; tags: N-terminal GST; dsDNA, one strand shown
# T4 sequence: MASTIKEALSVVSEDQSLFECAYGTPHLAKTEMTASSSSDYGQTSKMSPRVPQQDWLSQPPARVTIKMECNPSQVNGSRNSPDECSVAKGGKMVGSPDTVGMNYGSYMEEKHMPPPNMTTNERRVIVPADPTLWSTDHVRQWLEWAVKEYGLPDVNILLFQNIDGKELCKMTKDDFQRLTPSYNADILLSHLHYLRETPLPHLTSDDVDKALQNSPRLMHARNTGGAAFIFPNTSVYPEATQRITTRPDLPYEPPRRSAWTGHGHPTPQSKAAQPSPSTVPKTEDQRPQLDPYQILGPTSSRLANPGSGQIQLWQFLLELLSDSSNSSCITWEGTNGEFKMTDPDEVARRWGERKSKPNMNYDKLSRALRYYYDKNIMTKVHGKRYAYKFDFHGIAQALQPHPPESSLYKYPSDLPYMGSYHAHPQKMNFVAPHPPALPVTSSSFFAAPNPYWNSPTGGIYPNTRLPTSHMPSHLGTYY
# How it was run: as §1
# [5] = molecular target: ELF1 (Homo sapiens, UniProt P32519 1-619); conditions: protein: recombinant; tags: N-terminal GST; dsDNA, one strand shown
# How it was run: as §1
# [6] = molecular target: T5, EHF (Homo sapiens, UniProt Q9NZC4 1-300); conditions: protein: recombinant; tags: N-terminal GST; dsDNA, one strand shown
# T5 sequence: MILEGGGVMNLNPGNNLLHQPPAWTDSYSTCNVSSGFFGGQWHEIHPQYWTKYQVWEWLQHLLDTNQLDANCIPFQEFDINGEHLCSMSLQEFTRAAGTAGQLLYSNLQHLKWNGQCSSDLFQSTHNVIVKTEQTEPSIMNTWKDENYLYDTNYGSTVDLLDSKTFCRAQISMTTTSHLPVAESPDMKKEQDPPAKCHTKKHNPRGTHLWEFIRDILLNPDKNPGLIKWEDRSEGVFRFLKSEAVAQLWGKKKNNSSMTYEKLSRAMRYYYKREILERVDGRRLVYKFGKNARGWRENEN
# How it was run: as §1
# [7] = molecular target: SPI1 (Homo sapiens, UniProt P17947 1-270); conditions: protein: recombinant; tags: N-terminal GST; dsDNA, one strand shown
# How it was run: as §1
# [8] = molecular target: SPIB (Homo sapiens, UniProt Q01892 1-262); conditions: protein: recombinant; tags: N-terminal GST; dsDNA, one strand shown
# How it was run: as §1
# [9] = molecular target: T6, ELK3 (Homo sapiens, UniProt P41970 1-407); conditions: protein: recombinant; tags: N-terminal GST; dsDNA, one strand shown
# T6 sequence: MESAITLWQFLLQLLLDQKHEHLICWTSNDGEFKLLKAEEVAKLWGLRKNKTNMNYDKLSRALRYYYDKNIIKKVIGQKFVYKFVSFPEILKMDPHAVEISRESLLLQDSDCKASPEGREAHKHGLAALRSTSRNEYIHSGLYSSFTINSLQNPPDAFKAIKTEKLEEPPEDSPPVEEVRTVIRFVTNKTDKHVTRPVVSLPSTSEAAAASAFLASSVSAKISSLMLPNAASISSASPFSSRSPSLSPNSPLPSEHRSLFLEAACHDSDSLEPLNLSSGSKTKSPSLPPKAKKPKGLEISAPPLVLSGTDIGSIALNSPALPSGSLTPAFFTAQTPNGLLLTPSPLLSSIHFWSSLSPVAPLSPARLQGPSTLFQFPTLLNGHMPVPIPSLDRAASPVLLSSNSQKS
# How it was run: as §1
# [10] = molecular target: T7, FEV (Homo sapiens, UniProt Q99581 1-238); conditions: protein: recombinant; tags: N-terminal GST; dsDNA, one strand shown
# T7 sequence: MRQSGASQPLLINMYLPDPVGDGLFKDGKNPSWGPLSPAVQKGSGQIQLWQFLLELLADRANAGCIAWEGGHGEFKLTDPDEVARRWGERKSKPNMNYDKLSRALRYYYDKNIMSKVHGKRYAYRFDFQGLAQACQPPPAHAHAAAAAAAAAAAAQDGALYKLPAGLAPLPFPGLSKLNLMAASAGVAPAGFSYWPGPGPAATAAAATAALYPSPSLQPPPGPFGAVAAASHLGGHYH
# How it was run: as §1
# [11] = molecular target: ETV5 (Homo sapiens, UniProt P41161 1-510); conditions: protein: recombinant; tags: N-terminal GST; dsDNA, one strand shown
# How it was run: as §1
# [12] = molecular target: HSF1 (Homo sapiens, UniProt Q00613 1-529); conditions: protein: recombinant; tags: N-terminal GST; chain copies: 3; dsDNA, one strand shown
# How it was run: as §1
# [13] = molecular target: T8, SPIC (Homo sapiens, UniProt Q8N5J4 1-248); conditions: protein: recombinant; tags: N-terminal GST; dsDNA, one strand shown
# T8 sequence: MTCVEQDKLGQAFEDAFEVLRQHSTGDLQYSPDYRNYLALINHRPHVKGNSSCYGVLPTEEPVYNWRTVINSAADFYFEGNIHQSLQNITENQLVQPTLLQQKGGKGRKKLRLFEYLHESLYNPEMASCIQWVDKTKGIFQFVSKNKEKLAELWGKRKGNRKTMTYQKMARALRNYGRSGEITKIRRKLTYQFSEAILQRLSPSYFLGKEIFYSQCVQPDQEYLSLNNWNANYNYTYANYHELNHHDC
# How it was run: as §1
# [14] = molecular target: ELF4 (Homo sapiens, UniProt Q99607 1-663); conditions: protein: recombinant; tags: N-terminal GST; dsDNA, one strand shown
# How it was run: as §1
# [15] = molecular target: T9, ELK4 (Homo sapiens, UniProt P28324-2 1-405); conditions: protein: recombinant; tags: N-terminal GST; dsDNA, one strand shown
# T9 sequence: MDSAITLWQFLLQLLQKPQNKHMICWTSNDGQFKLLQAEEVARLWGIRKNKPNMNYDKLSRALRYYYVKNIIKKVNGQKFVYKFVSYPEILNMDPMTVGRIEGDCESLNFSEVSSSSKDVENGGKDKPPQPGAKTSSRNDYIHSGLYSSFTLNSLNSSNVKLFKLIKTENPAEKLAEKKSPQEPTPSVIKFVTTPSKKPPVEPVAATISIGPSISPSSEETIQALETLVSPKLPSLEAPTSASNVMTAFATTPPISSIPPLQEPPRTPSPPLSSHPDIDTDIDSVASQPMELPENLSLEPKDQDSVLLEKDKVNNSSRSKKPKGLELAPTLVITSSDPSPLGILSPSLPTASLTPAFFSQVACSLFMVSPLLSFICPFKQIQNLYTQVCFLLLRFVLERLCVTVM
# How it was run: as §1
# [16] = molecular target: T10, ETV2 (Homo sapiens, UniProt O00321 1-342); conditions: protein: recombinant; tags: N-terminal GST; dsDNA, one strand shown
# T10 sequence: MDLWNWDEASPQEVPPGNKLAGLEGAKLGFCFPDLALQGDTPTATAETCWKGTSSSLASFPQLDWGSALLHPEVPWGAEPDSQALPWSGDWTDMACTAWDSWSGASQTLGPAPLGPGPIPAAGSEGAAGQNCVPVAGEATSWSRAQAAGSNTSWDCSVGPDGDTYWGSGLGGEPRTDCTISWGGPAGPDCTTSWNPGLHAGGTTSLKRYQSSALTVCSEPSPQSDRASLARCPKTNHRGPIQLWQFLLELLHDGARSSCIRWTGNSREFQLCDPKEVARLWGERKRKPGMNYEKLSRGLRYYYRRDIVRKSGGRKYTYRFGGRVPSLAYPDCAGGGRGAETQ
# How it was run: as §1
# [17] = molecular target: CRX (Homo sapiens, UniProt O43186 1-299); conditions: protein: recombinant; tags: N-terminal GST; dsDNA, one strand shown
# How it was run: as §1
# [18] = molecular target: ETV1 (Homo sapiens, UniProt P50549 1-477); conditions: protein: recombinant; tags: N-terminal GST; dsDNA, one strand shown
# How it was run: as §1
# Chain of ELF4 (Q99607 whole entry): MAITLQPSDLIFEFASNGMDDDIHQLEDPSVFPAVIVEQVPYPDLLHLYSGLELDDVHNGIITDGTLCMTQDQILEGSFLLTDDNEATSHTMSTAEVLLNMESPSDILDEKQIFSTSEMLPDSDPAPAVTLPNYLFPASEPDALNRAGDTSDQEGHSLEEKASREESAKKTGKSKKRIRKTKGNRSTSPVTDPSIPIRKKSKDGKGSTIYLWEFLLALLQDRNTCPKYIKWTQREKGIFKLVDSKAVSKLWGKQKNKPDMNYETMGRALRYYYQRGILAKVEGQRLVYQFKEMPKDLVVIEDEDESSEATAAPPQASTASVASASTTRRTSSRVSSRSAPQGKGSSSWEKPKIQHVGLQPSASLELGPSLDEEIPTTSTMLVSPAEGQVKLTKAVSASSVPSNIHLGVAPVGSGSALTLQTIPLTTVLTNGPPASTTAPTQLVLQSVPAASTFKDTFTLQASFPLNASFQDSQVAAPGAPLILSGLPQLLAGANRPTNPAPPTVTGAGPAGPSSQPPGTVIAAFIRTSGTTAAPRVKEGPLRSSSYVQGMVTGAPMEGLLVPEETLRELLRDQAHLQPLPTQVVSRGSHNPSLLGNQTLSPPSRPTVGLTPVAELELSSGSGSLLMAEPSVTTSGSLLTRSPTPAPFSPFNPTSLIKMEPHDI
# Chain of ETV1 (P50549 whole entry): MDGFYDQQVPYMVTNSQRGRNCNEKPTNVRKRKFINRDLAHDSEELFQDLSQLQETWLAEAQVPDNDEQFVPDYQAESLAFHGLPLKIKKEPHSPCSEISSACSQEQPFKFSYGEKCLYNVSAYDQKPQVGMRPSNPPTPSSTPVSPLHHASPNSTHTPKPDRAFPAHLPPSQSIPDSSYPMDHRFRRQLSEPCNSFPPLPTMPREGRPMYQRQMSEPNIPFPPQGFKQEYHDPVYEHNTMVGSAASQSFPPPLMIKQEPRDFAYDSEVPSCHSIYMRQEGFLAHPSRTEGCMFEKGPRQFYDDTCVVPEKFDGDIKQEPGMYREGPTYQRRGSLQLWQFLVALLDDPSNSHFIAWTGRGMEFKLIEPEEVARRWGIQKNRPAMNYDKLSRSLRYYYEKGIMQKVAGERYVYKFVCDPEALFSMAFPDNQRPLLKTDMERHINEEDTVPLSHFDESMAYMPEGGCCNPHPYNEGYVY
# Chain of ETV5 (P41161 whole entry): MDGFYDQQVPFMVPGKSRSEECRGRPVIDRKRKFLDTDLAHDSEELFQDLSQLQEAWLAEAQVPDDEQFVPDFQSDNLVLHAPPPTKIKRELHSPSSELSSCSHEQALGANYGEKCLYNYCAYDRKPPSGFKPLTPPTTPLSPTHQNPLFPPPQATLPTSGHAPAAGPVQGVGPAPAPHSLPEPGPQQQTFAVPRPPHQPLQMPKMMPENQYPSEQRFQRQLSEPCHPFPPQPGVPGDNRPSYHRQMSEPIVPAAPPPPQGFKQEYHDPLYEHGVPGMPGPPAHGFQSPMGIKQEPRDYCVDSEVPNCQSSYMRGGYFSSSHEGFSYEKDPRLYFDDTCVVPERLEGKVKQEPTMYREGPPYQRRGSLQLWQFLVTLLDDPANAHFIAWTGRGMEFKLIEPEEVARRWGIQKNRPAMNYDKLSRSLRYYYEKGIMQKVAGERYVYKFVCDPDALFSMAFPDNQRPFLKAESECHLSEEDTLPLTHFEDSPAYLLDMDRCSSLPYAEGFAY
# Chain of CRX (O43186 whole entry): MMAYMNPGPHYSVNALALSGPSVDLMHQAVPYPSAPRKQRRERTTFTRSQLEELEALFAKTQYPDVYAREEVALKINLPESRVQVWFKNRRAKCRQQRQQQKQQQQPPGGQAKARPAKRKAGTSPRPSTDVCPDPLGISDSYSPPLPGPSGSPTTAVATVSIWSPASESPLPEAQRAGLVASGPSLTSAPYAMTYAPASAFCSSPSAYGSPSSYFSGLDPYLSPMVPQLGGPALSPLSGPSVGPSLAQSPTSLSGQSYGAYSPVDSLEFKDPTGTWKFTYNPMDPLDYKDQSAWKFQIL
# Chain of HSF1 (Q00613 whole entry): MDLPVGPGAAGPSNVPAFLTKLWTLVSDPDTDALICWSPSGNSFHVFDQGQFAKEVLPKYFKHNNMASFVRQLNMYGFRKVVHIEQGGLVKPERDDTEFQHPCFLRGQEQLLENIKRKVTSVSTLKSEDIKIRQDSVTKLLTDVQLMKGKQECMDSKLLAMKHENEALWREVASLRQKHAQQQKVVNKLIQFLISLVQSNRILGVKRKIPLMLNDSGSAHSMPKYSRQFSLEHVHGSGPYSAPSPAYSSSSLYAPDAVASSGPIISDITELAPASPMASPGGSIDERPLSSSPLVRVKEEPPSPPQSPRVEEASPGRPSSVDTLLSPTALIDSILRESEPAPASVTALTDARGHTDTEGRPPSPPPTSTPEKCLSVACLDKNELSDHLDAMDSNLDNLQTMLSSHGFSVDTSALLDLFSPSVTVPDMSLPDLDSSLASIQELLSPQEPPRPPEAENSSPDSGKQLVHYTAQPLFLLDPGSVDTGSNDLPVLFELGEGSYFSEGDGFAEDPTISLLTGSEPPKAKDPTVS
# Chain of SPIB (Q01892 whole entry): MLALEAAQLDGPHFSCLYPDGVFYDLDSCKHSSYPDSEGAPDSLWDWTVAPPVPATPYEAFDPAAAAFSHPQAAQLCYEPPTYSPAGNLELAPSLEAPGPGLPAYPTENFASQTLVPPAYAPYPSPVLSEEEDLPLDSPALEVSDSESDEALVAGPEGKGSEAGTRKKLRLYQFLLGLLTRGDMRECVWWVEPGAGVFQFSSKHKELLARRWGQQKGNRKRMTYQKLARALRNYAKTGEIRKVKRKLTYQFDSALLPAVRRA
# Chain of ELF1 (P32519 whole entry): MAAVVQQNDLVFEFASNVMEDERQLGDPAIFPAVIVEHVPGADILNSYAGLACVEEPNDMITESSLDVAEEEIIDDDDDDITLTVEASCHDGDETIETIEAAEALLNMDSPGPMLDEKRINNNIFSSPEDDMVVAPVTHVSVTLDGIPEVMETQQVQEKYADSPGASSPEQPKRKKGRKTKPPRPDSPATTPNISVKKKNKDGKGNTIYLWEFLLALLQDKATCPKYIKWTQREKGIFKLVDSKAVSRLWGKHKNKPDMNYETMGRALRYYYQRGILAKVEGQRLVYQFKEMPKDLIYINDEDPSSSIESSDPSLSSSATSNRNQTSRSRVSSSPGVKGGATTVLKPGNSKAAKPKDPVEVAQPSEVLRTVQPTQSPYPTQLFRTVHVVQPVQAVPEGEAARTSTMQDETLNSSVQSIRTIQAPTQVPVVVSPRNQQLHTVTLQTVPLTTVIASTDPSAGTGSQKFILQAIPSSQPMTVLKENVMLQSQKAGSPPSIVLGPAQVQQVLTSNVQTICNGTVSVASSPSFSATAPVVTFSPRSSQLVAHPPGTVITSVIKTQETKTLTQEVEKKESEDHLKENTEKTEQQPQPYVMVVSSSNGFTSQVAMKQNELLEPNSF
Sequence,binding signal [1],binding signal [2],binding signal [3],binding signal [4],binding signal [5],binding signal [6],binding signal [7],binding signal [8],binding signal [9],binding signal [10],binding signal [11],binding signal [12],binding signal [13],binding signal [14],binding signal [15],binding signal [16],binding signal [17],binding signal [18]
GGCTAG,"1.07 fold enrichment (6-mer frequency, TF over GST control)","1.11 fold enrichment (6-mer frequency, TF over GST control)","1.1 fold enrichment (6-mer frequency, TF over GST control)","1.1 fold enrichment (6-mer frequency, TF over GST control)","1.09 fold enrichment (6-mer frequency, TF over GST control)","1.05 fold enrichment (6-mer frequency, TF over GST control)","1.08 fold enrichment (6-mer frequency, TF over GST control)","1.18 fold enrichment (6-mer frequency, TF over GST control)","1 fold enrichment (6-mer frequency, TF over GST control)","1.08 fold enrichment (6-mer frequency, TF over GST control)","1.06 fold enrichment (6-mer frequency, TF over GST control)","1.18 fold enrichment (6-mer frequency, TF over GST control)","1.2 fold enrichment (6-mer frequency, TF over GST control)","1.1 fold enrichment (6-mer frequency, TF over GST control)","1.22 fold enrichment (6-mer frequency, TF over GST control)","1.15 fold enrichment (6-mer frequency, TF over GST control)","1.05 fold enrichment (6-mer frequency, TF over GST control)","1.03 fold enrichment (6-mer frequency, TF over GST control)"
TTCGCG,"1.13 fold enrichment (6-mer frequency, TF over GST control)","1.07 fold enrichment (6-mer frequency, TF over GST control)",,"1.08 fold enrichment (6-mer frequency, TF over GST control)","1.14 fold enrichment (6-mer frequency, TF over GST control)","1.21 fold enrichment (6-mer frequency, TF over GST control)","1.18 fold enrichment (6-mer frequency, TF over GST control)","1.14 fold enrichment (6-mer frequency, TF over GST control)","1.15 fold enrichment (6-mer frequency, TF over GST control)","1.09 fold enrichment (6-mer frequency, TF over GST control)","1.04 fold enrichment (6-mer frequency, TF over GST control)","1.98 fold enrichment (6-mer frequency, TF over GST control)","1.16 fold enrichment (6-mer frequency, TF over GST control)","1.06 fold enrichment (6-mer frequency, TF over GST control)","1.26 fold enrichment (6-mer frequency, TF over GST control)","1.2 fold enrichment (6-mer frequency, TF over GST control)","1.29 fold enrichment (6-mer frequency, TF over GST control)","1.02 fold enrichment (6-mer frequency, TF over GST control)"
